Compound activity: PubChem, The Scripps Research Institute Molecular Screening Center
TEAD-YAP inh: TEAD-YAP interaction inhibition; AID 1259422; inhibition, % at 9.12 µM; HEK-TIYL cells, TEAD-Gal4/YAP UAS-luciferase luminescence; hit rate 1.4% among 640,000; in the data active means inhibition above about 32%;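 further: 0% = median of test compound wells and 100% = reference inhibitor wells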
GPR151 ag: human GPR151 activation | activation, % at 11.2 µM | hit rate 1% among 650,000 | Q8TDV0 | PathHunter beta-arrestin GPR151 cells, luminescence; in the data active means activation above about 4.9%;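 further: 0% = median of compound wells and 100% = cells with positive control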
Target sequence (Q8TDV0 whole entry, looked up): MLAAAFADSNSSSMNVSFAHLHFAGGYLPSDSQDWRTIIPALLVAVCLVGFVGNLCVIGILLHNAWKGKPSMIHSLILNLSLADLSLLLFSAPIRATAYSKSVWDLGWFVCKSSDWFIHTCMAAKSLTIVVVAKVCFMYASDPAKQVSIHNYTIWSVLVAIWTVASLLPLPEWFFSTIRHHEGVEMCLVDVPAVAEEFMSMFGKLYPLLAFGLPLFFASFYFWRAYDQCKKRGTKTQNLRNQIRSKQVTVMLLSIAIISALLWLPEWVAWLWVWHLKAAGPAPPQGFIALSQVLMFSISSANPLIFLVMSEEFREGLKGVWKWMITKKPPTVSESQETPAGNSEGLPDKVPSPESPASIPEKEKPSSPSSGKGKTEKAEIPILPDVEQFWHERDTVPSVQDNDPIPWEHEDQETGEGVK
MITF inh: inhibitors of human MITF; O75030; AlphaScreen MITF homodimerization, bead proximity signal; inhibition, % at 2.6 µM; hit rate 0.91% among 650,000; AID 1259374; in the data active means inhibition above about 50%;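 further: 0% = vehicle wells with protein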
FBW7 activator: human FBW7 E3 ligase activation, primary screen. Q969H0. AlphaScreen FBW7–phospho-cyclin E peptide binding, activator screen. normalized activity (activation), % at 26.1 µM. hit rate 0.13% among 650,000. AID 1259310; in the data active means normalized activity above about 1.9%;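 further: purified mutant Fbw7 with reduced substrate affinity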
GPR151 conf act: confirmation of human GPR151 activators | AID 1508609 | 6,700 tested, under 10 active | activation, % at 11.2 µM | GPR151 PathHunter beta-arrestin cells, luminescence, 90 min; % of EA-reagent control over plate median | shares compounds with GPR151 ag;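 active means mean percent activation across replicates above the confirmation screen cutoff of 4.91%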
GPR119 ag: counter-screen for GPR151 activators: effect on human GPR119 | shares compounds with GPR151 ag | GPR119 PathHunter beta-arrestin cells, luminescence, 90 min; 0 = compound-well median, 100 = enzyme-acceptor control | activation, % at 11.2 µM | hit rate 0.3% among 6,700 | AID 1508611;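 active means mean percent activation in the counterscreen above 29.09%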;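 further: counterscreen on off-target GPR119 to flag nonselective hits from the GPR151 activator screen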
Active calls of the source: *; nt = no result given; ! = repeats disagree. Sampled rows, rich in hits. Any-hit rate of the full collection: about 3.5%.

SMILES	TEAD-YAP inh	GPR151 ag	MITF inh	FBW7 activator	GPR151 conf act	GPR119 ag
CCOc1cc(/C=C2\N=C(c3cccc(C)c3)OC2=O)ccc1OC(C)=O	2	0	1	0	nt	nt
CCN(CC)S(=O)(=O)c1cc(C(=O)Oc2cccc(NC(=O)c3ccc(Br)cc3)c2)ccc1C	20	0	-7	0	nt	nt
COCC(=O)NCc1ccc(Cl)cc1	0	0	0	0	nt	nt
Cc1csc(C(C#N)C2=NS(=O)(=O)c3ccccc32)n1 (stereo unspecified)	-19	0	0	0	nt	nt
Cn1c(N)c(S(=O)(=O)N2CCN(c3ccccc3Cl)CC2)c(=O)n(C)c1=O	-9	26*	7	0	1	3
CC(=O)N(C)c1nnc(-c2ccccn2)s1	3	7.8*	8	0	-1	7
CN(CC(=O)NC1CCCC1)c1nnc(N2CCCC2=O)s1	-1	6.1*	3	1	0	3
CCOC(=O)N1CCN(C(=O)CSc2ccc(-c3cccnc3)nn2)CC1	9	4.9*	7	1	1	6
O=C(COc1ccccc1Br)NN=C1CCCCC1	-2	9.7*	14	0	-1	-6
N#CCSc1nnc2sc3ccccc3n12	-9	5.2*	-5	0	0	-2
Cc1ccccc1-c1nnc(SCC(=O)N2CCN(c3ccccc3)CC2)o1	12	6.5*	5	0	1	6
C#CCOc1cc(OC)c(OC)c(OC)c1	2	5.6*	8	0	-1	-5
CCOc1ccccc1NC(=O)C(=O)NCC1CCCCC1	5	0	0	0	nt	nt
N#CC1(C#N)CC(C=O)=C(N)C1(C#N)CC(=O)C12CC3CC(CC(C3)C1)C2 (stereo unspecified)	6	14*	4	0	1	7
CCCCC(C)(C)[C@H](O)/C=C/[C@H]1C=CC(=O)[C@@H]1C/C=C\CCCC(=O)O	nt	13*	-4	nt	2	0
COCCNC(=O)c1cc2c(=O)n3cccc(C)c3nc2n1C	7	1	9	0	nt	nt
CCOC(=O)/C(N=Nc1ccc([N+](=O)[O-])cc1)=C(\O)CCl	-11	1	-10	0	nt	nt
O=C(NC1CCN(Cc2ccccc2)CC1)C1CCN(c2ccc(Nc3cnccn3)nn2)CC1	8	1	-5	0	nt	nt
O=C(c1cccnc1)N1CCC2(CC1)CC2C(=O)N1CCN(C/C=C/c2ccccc2)CC1 (stereo unspecified)	8	0	-5	0	nt	nt
CN1CCN(Cc2ccc(-c3ccccc3Cl)o2)CC1CCO (stereo unspecified)	-12	14*	-1	0	0	4
c1ccc(SCc2nnc3n2CCCCC3)cc1	-6	5.0*	-13	0	0	-2
COCCCNc1nc2nonc2nc1N1CCN2CCCC2C1 (stereo unspecified)	1	0	-8	0	nt	nt
CCOC(=O)c1c(C)c(C(=O)NCCC(C)C)c(C)n1C	4	12*	-3	0	1	4
O=C(NC(=S)Nc1ncccn1)c1cc2ccccc2oc1=O	-8	-1	2	0	nt	nt
O=C(CSc1nnc2ccc(-c3cccnc3)nn12)N1CCc2ccccc21	-5	5.4*	9	1	1	4
SMILES	TEAD-YAP inh	GPR151 ag	MITF inh	FBW7 activator	GPR151 conf act	GPR119 ag
Oc1cccc(-c2cnc3ccc(NCc4cccs4)nn23)c1	-16	0	5	0	nt	nt
O=c1c(Nc2ccc(Cl)cc2)c(-c2ccccc2)c1=O	-2	0	9	0	nt	nt
CCOC(=O)c1c(-c2cccs2)csc1NC(=O)CN1C(=O)NC2(CCCC2)C1=O	4	0	6	0	nt	nt
O=C(c1cc(Cl)ccc1Cl)N1CCN(C/C=C/c2ccccc2)CC1	3	0	-4	-1	nt	nt
O=C(Nn1cnnc1)c1cc2cc([N+](=O)[O-])ccc2oc1=O	10	-1	11	0	nt	nt
COCCNC(=O)C(=O)N/N=C(\C)CC(=O)Nc1cccc(C)n1	6	1	-4	0	nt	nt
Cc1cc(=O)oc2cc(OC(C)C(=O)Nc3ccccc3)ccc12 (stereo unspecified)	7	5.3*	-9	0	0	-6
Cc1ccc(NC(=O)CN2C(=O)CCc3ccccc32)c(Cl)c1	-2	0	-3	0	nt	nt
CCCNc1nc(-c2c(C)noc2C)nc2c1ncn2C1CCCCC1	-46	5.5*	-1	0	0	-4
Cc1cccc(-c2nc(C#N)c(NCCCN3CCOCC3)o2)c1	-35	3	16	0	nt	nt
CCn1c(SCC(=O)NC2CCCCC2)nnc1-c1ccc(N)cc1	-1	0	-16	0	nt	nt
COc1ccc(NC(=O)C2CC(=O)NC(=Nc3ccc(C)c(C)c3)S2)cc1 (stereo unspecified)	5	-1	0	0	nt	nt
CCCCCCOc1ccc(/C=N/n2cnnc2)cc1	9	6.8*	6	0	0	-3
COc1cc(NC(=O)CSc2ccc(C(=O)O)cn2)ccc1-n1cnnn1	10	8.2*	8	0	0	3
COc1ccccc1C1CC(c2ccc(C(C)C)cc2)Nc2nnnn21 (stereo unspecified)	-4	-1	3	0	nt	nt
Cc1ccc(CN2CCN(C/C(Cl)=C/c3ccccc3)CC2CCO)o1 (stereo unspecified)	7	5.4*	8	0	0	-1
CC(=O)NC1C(Oc2cc(C)ccc2C)OC2COC(C)(C)OC2C1O (stereo unspecified)	-4	13*	4	0	1	7
COc1ccc(-c2nc3cc(N)ccc3o2)cc1Br	-19	-1	-7	0	nt	nt
CC(=O)N1CCC(N(C(=O)C2CCN(c3ccc(C(F)(F)F)cn3)CC2)C2CC2)CC1	-3	5.5*	16	0	-1	-3
CC[C@@H]1NC(=O)[C@@H]2C[C@H](NC(=O)OCc3ccccc3)CN2C1=O	0	5.8*	7	0	1	7
CCCCC[C@H](O)/C=C/[C@H]1C(=O)C[C@H](O)[C@@H]1CCCCCCC(=O)O	nt	9.7*	18	nt	0	10
CC1CCCC(C)N1C(=O)COc1ccccc1Cl (stereo unspecified)	-10	-1	12	0	nt	nt
Oc1cccc2ccc(Nc3ccccn3)nc12	86*	5.1*	108*	0	-1	-8
COc1ccc([N+](=O)[O-])cc1NC(=S)NC(=O)c1ccccc1	-2	0	7	0	nt	nt
